For five compounds, composite z-score and z-score results are on record in PubChem BioAssay.

A short description of assay [1]: small molecules captured by biotinylated probe aFSTL3 – biochemical, small-molecule microarray, fluorescence 635/667, stem cell growth factor project, primary screen (AID 1064).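 Note: measures binding of the biotinylated anti-FSTL3 antibody to printed compounds.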 The settings on record: higher = more signal.
Assay [2] can be described thus: binders from COS7 lysate, DM2A8 probe, primary screen, torsin A project, cell lysate, small-molecule microarray, fluorescence 635/667 (AID 1065). The settings on record: higher = more signal, COS7 lysate expressing mutant human TOR1A.
Assay [3] in a line: small molecules captured by biotinylated probe aFGF2 – biochemical, small-molecule microarray, fluorescence 635/667, stem cell growth factor project, primary screen (AID 1067).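 Note: measures binding of biotinylated aFGF2 protein to printed compounds on slides; z-score merges feature fluorescence and signal-to-noise across triplicate slides.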 As to conditions: higher = more signal.
A short description of assay [4]: small molecules captured by biotinylated probe aFGF10 – biochemical, small-molecule microarray, fluorescence 635/667, stem cell growth factor project, primary screen (AID 1071).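 Note: score merges 667 nm spot intensity and signal to noise from triplicate slides.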 The settings on record: higher = more signal.
Assay [5] deals with Neurogenic locus notch homolog protein 2 (Homo sapiens) (UniProt Q04721). The assay is described as follows: small molecules binding Notch2 protein – biochemical, small-molecule microarray, 635 nm fluorescence, stem cell growth factors, primary screen (AID 1073). The settings on record: higher = more signal.
Assay [6] concerns the target Pro-neuregulin-1, membrane-bound isoform (Homo sapiens) (UniProt Q02297). Nature of the assay: small molecules binding neuregulin-1 protein – biochemical, small-molecule microarray, fluorescence 635/667, psychiatric disease protein project, primary screen (AID 1075).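 Note: score combines 667 nm spot fluorescence with signal to noise.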 As to conditions: NRG1 binding, 635 nm fluorescence, higher = more signal.
Assay [7] concerns Neuregulin-1 EGF-like domain. Nature of the assay: small molecules binding NRG1 EGF domain – biochemical, small-molecule microarray, 635 nm fluorescence, primary screen (AID 1081).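 Note: binding of the protein to compounds printed on small-molecule microarray slides.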 As to conditions: higher = more signal.
Assay [8] is described as follows: FRG1 expression reporter modulators in myotubes – cell-based, C2C12 myotubes, firefly/Renilla luciferase, luminescence, FRG1 inhibition for FSHD, primary screen (AID 1084). The settings on record: FRG1 promoter luciferase, higher = more signal, called active from +8 up or from −8 down.
Assay [9] is described as follows: small molecules captured by biotinylated probe aFST – biochemical, small-molecule microarray, fluorescence 635/667, stem cell growth factor project, primary screen (AID 1086).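 Note: score merges 667 nm fluorescence with signal-to-noise of each printed compound spot.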 The settings on record: higher = more signal.
Assay [10] is described as follows: binders of probe aHhip on microarray, primary screen, stem cell growth factor project, biochemical, small-molecule microarray, fluorescence 635/667 (AID 1087).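 Note: score merges spot fluorescence at 667nm with spot signal to noise ratio.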 As to conditions: higher = more signal.
Assay [11] concerns PRMT1 (protein arginine N-methyltransferase 1). The assay is described as follows: small molecules binding arginine methyltransferase PRMT1 – biochemical, small-molecule microarray, 635 nm fluorescence, primary screen (AID 1088).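 Note: binding of Prmt1 protein to compounds spotted on small-molecule microarray slides.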 As to conditions: higher = more signal.
Assay [12] can be described thus: growth effects on S. cerevisiae YJM789 – YJM789 clinical isolate, OD600, 24 h, basal, primary screen (AID 1089).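 Note: growth of clinical yeast isolate S. cerevisiae YJM 789 seeded 1000 cells per well; test concentration not given here.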 The settings on record: higher = more signal, called active from +8 up or from −8 down.
Assay [13] can be described thus: S. pombe growth modifiers, basal conditions – strain 972, OD600, 24 h, no modulator, primary screen (AID 1090).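 Note: basal condition with compound alone and no growth modifier present; test concentration not given here.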 As to conditions: S. pombe 972 growth, higher = more signal, called active from +8 up or from −8 down.
Assay [14] is described as follows: budding yeast growth modifiers under rapamycin – strain BY4716, OD600, 96 h, primary screen (AID 1091). Note: test concentration not given here. The settings on record: S. cerevisiae BY4716 + rapamycin, higher = more signal, called active from +8 up or from −8 down.
Assay [15] addresses Torsin-1A-interacting protein 2 (Homo sapiens) (UniProt Q8NFQ8). Nature of the assay: small molecules binding lysate-expressed LULL1 – cell lysate, human LULL1 lysate, 635/667 nm fluorescence, primary screen (AID 1092).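 Note: probe is lysate of COS7 cells overexpressing human LULL1; score merges per-feature 667 nm fluorescence with signal-to-noise.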 As to conditions: small-molecule microarray, hLULL1 lysate binding, 635 nm fluorescence; higher = more signal.
Assay [16] can be described thus: optical density change of DRC41 E. coli – strain DRC41, OD650, 24 h, E. coli filamentation project, primary screen (AID 1093).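 Note: MC1000 strain lacking acrAB efflux and sulA so SOS filamentation is blocked; test concentration not given here.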 The settings on record: E. coli DRC41 growth, higher = more signal, called active from +8 up or from −8 down.
Assay [17] can be described thus: probe aLefty2 binding to arrayed compounds – biochemical, biotinylated probe, 635/667 nm fluorescence, primary screen (AID 1094).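 Note: score merges spot fluorescence near 667 nm with spot signal-to-noise ratio.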 The settings on record: small-molecule microarray, higher = more signal.
The subject of assay [18] is Noggin (protein binding on small-molecule microarray). The assay is described as follows: small molecules binding Noggin protein – biochemical, 635/667 nm fluorescence, primary screen (AID 1095).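 Note: score merges 667 nm feature fluorescence with signal to noise over triplicate slides.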 The settings on record: 635 nm fluorescence, higher = more signal.
Assay [19] addresses Neurogenic locus notch homolog protein 3 (Homo sapiens) (UniProt Q9UM47). The assay is described as follows: small molecules binding NOTCH3 protein – biochemical, 635/667 nm fluorescence, primary screen (AID 1096). As to conditions: small-molecule microarray, 635 nm fluorescence, higher = more signal.
Assay [20] in a line: probe aEGFR binding to arrayed compounds – biochemical, biotinylated probe, 635/667 nm fluorescence, primary screen (AID 1097).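 Note: probe is a biotinylated anti-EGFR antibody binding compounds printed on slides; score combines fluorescence near 667 nm and signal to noise of each spot.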 The settings on record: small-molecule microarray, higher = more signal.

Active and inactive are the calls of the source.

Chain of Torsin-1A-interacting protein 2 (Homo sapiens) (Q8NFQ8 whole entry, looked up): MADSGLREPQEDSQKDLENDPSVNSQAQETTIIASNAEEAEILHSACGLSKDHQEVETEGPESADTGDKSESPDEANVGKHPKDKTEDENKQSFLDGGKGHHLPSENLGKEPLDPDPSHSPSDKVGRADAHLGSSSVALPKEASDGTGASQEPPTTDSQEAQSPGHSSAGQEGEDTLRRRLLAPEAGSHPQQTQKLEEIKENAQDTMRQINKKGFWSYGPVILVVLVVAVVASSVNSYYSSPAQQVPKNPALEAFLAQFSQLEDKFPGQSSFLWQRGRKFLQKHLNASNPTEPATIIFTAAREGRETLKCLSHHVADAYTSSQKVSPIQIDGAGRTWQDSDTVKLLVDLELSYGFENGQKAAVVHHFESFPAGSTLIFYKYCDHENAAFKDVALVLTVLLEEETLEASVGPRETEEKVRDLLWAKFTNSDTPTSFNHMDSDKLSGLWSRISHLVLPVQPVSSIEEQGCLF
Chain of Neurogenic locus notch homolog protein 3 (Homo sapiens) (Q9UM47 whole entry, looked up): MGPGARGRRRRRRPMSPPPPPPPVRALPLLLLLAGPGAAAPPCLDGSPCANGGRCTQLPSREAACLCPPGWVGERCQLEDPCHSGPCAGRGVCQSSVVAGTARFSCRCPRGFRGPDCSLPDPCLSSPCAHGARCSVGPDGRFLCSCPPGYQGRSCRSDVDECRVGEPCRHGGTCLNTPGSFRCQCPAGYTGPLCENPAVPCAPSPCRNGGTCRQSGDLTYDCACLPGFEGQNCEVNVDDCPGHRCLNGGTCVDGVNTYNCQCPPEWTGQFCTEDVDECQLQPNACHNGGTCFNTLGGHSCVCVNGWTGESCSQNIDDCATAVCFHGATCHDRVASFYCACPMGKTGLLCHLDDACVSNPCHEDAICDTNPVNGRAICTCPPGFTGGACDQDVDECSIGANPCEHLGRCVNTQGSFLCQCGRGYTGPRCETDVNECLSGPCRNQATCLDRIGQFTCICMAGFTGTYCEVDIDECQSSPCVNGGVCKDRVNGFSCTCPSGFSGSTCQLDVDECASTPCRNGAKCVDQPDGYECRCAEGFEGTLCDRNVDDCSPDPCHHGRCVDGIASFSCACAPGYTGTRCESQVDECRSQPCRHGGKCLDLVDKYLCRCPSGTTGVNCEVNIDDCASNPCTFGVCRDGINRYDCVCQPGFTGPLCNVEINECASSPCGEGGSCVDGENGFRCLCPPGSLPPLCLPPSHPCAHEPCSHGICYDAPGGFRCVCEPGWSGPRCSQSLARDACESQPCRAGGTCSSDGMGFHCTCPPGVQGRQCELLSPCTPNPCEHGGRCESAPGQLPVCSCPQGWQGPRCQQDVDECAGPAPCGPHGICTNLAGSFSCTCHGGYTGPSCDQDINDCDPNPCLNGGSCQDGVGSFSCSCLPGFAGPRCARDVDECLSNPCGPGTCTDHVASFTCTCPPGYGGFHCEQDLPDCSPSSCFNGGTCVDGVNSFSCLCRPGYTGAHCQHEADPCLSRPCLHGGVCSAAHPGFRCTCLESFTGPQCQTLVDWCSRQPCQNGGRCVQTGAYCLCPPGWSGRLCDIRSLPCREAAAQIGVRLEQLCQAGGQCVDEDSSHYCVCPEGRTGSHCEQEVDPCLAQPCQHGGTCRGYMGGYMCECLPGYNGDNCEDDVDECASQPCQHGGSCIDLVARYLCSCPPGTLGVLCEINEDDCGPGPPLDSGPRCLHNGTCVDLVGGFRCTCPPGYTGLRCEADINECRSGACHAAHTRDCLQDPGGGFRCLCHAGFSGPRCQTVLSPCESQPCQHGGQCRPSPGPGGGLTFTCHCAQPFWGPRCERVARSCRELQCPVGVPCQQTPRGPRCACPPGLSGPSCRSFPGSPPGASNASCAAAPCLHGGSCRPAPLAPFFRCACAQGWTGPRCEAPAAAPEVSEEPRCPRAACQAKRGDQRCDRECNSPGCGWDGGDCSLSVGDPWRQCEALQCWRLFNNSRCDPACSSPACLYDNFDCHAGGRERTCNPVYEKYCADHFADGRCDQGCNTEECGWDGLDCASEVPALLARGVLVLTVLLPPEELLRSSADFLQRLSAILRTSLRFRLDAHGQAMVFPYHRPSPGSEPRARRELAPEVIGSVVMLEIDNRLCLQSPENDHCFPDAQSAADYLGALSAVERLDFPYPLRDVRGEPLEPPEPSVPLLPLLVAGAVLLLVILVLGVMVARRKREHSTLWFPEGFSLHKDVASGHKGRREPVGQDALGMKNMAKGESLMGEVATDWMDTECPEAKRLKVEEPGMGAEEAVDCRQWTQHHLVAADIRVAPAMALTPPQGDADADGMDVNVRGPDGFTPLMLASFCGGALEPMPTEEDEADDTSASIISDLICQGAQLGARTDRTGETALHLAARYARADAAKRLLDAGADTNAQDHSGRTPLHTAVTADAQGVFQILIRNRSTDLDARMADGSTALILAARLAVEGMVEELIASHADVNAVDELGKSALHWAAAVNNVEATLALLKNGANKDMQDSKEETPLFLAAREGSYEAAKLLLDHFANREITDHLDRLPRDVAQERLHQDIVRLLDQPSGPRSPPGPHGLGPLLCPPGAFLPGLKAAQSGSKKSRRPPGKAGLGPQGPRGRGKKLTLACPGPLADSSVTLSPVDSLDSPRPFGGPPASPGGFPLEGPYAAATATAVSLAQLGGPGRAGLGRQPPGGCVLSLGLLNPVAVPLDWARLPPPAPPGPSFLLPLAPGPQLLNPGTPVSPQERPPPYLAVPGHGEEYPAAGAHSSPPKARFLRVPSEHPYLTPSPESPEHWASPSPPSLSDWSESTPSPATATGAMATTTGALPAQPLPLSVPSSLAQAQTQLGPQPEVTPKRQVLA
Chain of Pro-neuregulin-1, membrane-bound isoform (Homo sapiens) (Q02297 whole entry, looked up, the tested form may be a part, canonical isoform): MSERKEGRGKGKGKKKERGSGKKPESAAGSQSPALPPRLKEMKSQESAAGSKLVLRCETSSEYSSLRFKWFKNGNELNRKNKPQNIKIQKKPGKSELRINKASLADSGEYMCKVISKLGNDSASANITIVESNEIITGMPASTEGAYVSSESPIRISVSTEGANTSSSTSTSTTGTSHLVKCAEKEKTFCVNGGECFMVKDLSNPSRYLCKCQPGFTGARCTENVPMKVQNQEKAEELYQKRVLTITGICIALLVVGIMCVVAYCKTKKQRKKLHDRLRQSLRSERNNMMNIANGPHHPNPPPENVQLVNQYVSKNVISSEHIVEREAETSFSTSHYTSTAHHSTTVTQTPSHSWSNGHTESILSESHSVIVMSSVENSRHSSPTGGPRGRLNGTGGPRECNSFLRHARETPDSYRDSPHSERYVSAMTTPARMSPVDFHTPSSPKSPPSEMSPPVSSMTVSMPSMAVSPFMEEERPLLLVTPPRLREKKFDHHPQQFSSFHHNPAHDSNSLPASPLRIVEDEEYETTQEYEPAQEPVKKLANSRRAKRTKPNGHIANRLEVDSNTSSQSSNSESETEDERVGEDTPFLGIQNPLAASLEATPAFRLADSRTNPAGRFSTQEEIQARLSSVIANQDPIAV

Regarding `C=CCN1C(=O)[C@]2(O[C@H](CCn3cc(CCO)nn3)[C@@H]([Si](C)(C)c3ccc(OC)cc3)[C@@H]2C)c2cc(N3CCOC3=O)ccc21`, the composite z-score in assay [1] was -0.0415; in assay [2] it was 0.0421; in assay [3], -0.152; in assay [4], 0.0622; in assay [5] it was -0.447; in assay [6] it was 1.05. For the same compound, the composite z-score in assay [7] was 1.18; in assay [9] it was -0.414; in [10], -0.261; in assay [11], 1.19; in assay [15], 2.79; in assay [17] it was -0.271. The composite z-score in assay [18] is 0.432; in assay [19] it was 0.231; in assay [20], -0.256. Besides, the z-score in assay [8] is -3.36 (inactive); in assay [12] it was -0.621 (inactive); in [13], -0.111 (inactive); in assay [14], -0.0506 (inactive); in [16] it was -0.342 (inactive).
As to `C[C@H]1CC[C@@H](C(=O)O)N[C@@H]1c1ccc(C#CCN(C)C)cc1`, the composite z-score was -0.326 in assay [1]; 0.451 in assay [2]; -0.0943 in [3]; 0.185 in [4]; 0.608 in assay [5]; 0.115 in assay [6]. Besides, the composite z-score is 0.0934 in assay [7]; 0.629 in [9]; -0.119 in assay [10]; -0.521 in [11]; -0.141 in assay [15]; -0.128 in assay [17]. The composite z-score in assay [18] was 0.102; in assay [19] it was 0.498; in assay [20], -0.0564. Besides, the z-score in assay [8] is -0.794 (inactive); in assay [12], 1.07 (inactive); in assay [13], -0.509 (inactive); in [14] it was -0.434 (inactive); in assay [16], 0.657 (inactive).
Consider `CCc1cc2c(nc1CC)CCN(CCC(C)=NO[C@@H](C)c1cc(-c3c(C)cc(C)cc3C)no1)C2`, for which the composite z-score in assay [1] was -0.291; in assay [2], 0.0396; in assay [3], -0.126; in assay [4], -0.298; in assay [5] it was -0.89; in [6], 0.191. The composite z-score in assay [7] was -0.0858; in assay [9] it was -0.119; in [10], 0.0187; in assay [11], 0.608; in [15], 0.468; in assay [17], -0.0765. Besides, the composite z-score in assay [18] was 0.343; in assay [19] it was -1.5; in assay [20], -0.172. For the same compound, the z-score in [8] was -1.01 (inactive); in assay [12], -0.889 (inactive); in [13] it was -6.86 (inactive); in assay [14], -1.26 (inactive); in assay [16] it was -0.0254 (inactive).
In the case of `CCCCCN1CC=CC23O[C@@H]4C=CCOC(=O)[C@@H]4[C@H]2C(=O)N(CCCCCCO)[C@@H]3C1=O` (stereo not given in full), the composite z-score in assay [1] was 0.729; in assay [2], -0.859; in assay [3], -0.133; in assay [4] it was -0.237; in assay [5], -1.14; in assay [6], 2.35. For the same compound, the composite z-score in [7] was 0.975; in assay [9] it was -0.823; in assay [10], -0.429; in assay [11], -0.0856; in assay [15], 0.865; in [17], -0.0436. The values for the composite z-score in assay [18], in [19] and in assay [20] were -1.38, -0.973 and -0.254, respectively. For the same compound, the z-score in [8] is 0.428 (inactive); in [12], -0.44 (inactive); in [13] it was -0.183 (inactive); in [14], -0.291 (inactive); in [16], 0.0293 (inactive).
`CC(C)CON=C1C[C@@H](O)[C@@H](O)[C@@H]2[C@@H]3C(=O)N(Cc4ccccc4)C(=O)[C@@H]3CC[C@@H]12`: the composite z-score in [1] is -0.404; in assay [2] it was 0.129; in assay [3] it was -0.141; in assay [4] it was 0.256; in assay [5], 0.455; in [6] it was -0.344. For the same compound, the composite z-score in assay [7] was 0.211; in assay [9] it was -0.313; in assay [10], -0.199; in assay [11], 0.517; in assay [15], 0.434; in assay [17], -0.099. For the same compound, the composite z-score in [18] was 0.484; in assay [19] it was 0.59; in assay [20], -0.0679. The z-score was 0.166 (inactive) in assay [8]; -0.443 (inactive) in [12]; -0.264 (inactive) in [13]; -0.682 (inactive) in assay [14]; 0.354 (inactive) in assay [16].
